The panel holds about 79,000 compounds, 15% with a hit somewhere; the sample as a whole holds those more often. Values without a mark were called inactive. Active and inactive are the calls of the source. Cut-off read from the data, not from the text of the source: active = growth inhibition above about 70%; inactive = the rest.

Experiment [1] is described as follows: NCI Yeast Anticancer Drug Screen. Data for the rad50 strain (AID 155).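 Note: 0% = growth of vehicle-only cultures of the same strain.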 Particulars: S. cerevisiae rad50 strain growth inhibition; at 50.0 µM; hits give high values. A digest of the protocol:
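Relative growth inhibition (compound vs vehicle) was measured in yeast with a defined repair-gene alteration.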

A short description of experiment [2]: NCI Yeast Anticancer Drug Screen. Data for the mec2-1 strain (AID 157). The following applies: S. cerevisiae mec2-1 strain, at 50.0 µM, hits give high values. A digest of the protocol: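 Growth inhibition is read against vehicle-treated controls after compound exposure of the mec2-1 yeast strain, which is defective in DNA damage repair or cell cycle control.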

Experiment [3] can be described thus: NCI Yeast Anticancer Drug Screen. Data for the sgs1 mgt1 strain (AID 161).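 Note: 0% = growth of cultures given vehicle only.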 Particulars: S. cerevisiae sgs1 mgt1 strain, at 50.0 µM, hits give high values. A digest of the protocol:
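Growth of a repair-deficient yeast mutant was monitored after compound treatment and expressed as inhibition relative to vehicle-treated cultures.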

Experiment [4] in a line: NCI Yeast Anticancer Drug Screen. Data for the cln2 rad14 strain (AID 165).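 Note: 0% = growth equal to vehicle treated cultures.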 The following applies: S. cerevisiae cln2 rad14 strain, at 50.0 µM, hits give high values. A digest of the protocol: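 Growth inhibition, relative to vehicle-treated controls, is the read-out. The test organism is a yeast strain with defined genetic alterations, cln2 rad14.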
Experiment [5] can be described thus: NCI Yeast Anticancer Drug Screen. Data for the bub3 strain (AID 167). Particulars: S. cerevisiae bub3 mutant strain, at 50.0 µM, hits give high values. A digest of the protocol:
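Screening used yeast with an engineered genetic alteration affecting cell cycle control. Compound-exposed cultures were compared with vehicle cultures, and reduced growth was taken as inhibition.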

Experiment [6] is described as follows: NCI Yeast Anticancer Drug Screen. Data for the mlh1 rad18 strain (AID 175). Particulars: S. cerevisiae mlh1 rad18 strain growth inhibition; at 50.0 µM; hits give high values. A digest of the protocol:
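Cells of a genetically altered yeast strain, deficient in DNA damage repair, were treated with compound. Their growth was then compared with that of vehicle-treated cultures to give inhibition.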

In the case of `O=C(Nc1ccccc1F)C(c1ccccc1)c1ccccc1`, the growth inhibition in experiment [1] was 14.8%; in experiment [2], 8.95%; in experiment [3], 3.25%; in experiment [4] it was -1.45%; in experiment [5] it was 11.8%; in experiment [6], 4%.

`CC1=NN(c2ccc(S(=O)(=O)O)cc2)C(=O)C1N=Nc1ccc(C)c(S(=O)(=O)Nc2ccccc2)c1` (stereo not given): the growth inhibition in experiment [1] was 5.95%; in experiment [2] it was -17.9%; in experiment [3] it was 8%; in experiment [4], 15%; in experiment [5], 5.45%; in experiment [6], 10.8%.

In the case of `Cc1[nH]c2c(C)ccc(C)c2c1CC(=O)O`, the growth inhibition in experiment [1] was 29.7%; in experiment [2] it was -15.1%; in experiment [3], -40.8%; in experiment [4] it was 17.1%; in experiment [5], -24.1%; in experiment [6], 10.2%.

`COc1c(C)c(C)c(OC)c(CC(=O)O)c1C`: the growth inhibition is -3.05% in experiment [1]; -0.6% in experiment [2]; -3.7% in experiment [3]; -34.9% in experiment [4]; -17.7% in experiment [5]; 4.9% in experiment [6].

For `O=C(/C=C/c1ccc(Cl)cc1)c1cccs1`, the growth inhibition in experiment [1] was -2.85%; in experiment [2], -14.3%; in experiment [3], 36.6%; in experiment [4] it was 1.25%; in experiment [5] it was 9.55%; in experiment [6], -7.75%.

On to `CC1(C)C2CCC(CN)C1C2` (stereo not given), for which the growth inhibition is -11.4% in experiment [1]; -44.6% in experiment [2]; -1.7% in experiment [3]; 13.3% in experiment [4]; -20.1% in experiment [5]; -15.6% in experiment [6].

`[Cl][Pt+2][Cl].[NH-]CC(C[NH-])(Cc1ccccc1)Cc1ccccc1`: the growth inhibition in experiment [1] is -0.55%; in experiment [2] it was -13.9%; in experiment [3], -2.2%; in experiment [4] it was 15.1%; in experiment [5], -18.2%; in experiment [6] it was -38.6%.

For the compound `CSc1nnc2c3ccccc3ccn12`, the growth inhibition in experiment [1] was 4.9%; in experiment [2] it was 11.6%; in experiment [3], -2.25%; in experiment [4] it was -3.3%; in experiment [5], -14.1%; in experiment [6] it was 52.5%.

Consider `CC(=O)Oc1nc2ccccc2n1C(C)=O`, for which the growth inhibition in experiment [1] was 15.3%; in experiment [2], 20.9%; in experiment [3] it was 20.6%; in experiment [4], -5.1%; in experiment [5], 39.5%; in experiment [6] it was 5.55%.

Take `COc1cc2ccc3c4cc(OC)c(OCc5ccccc5)cc4cnc3c2cc1OC`: the growth inhibition in experiment [1] was 40.5%; in experiment [2], 0.45%; in experiment [3], 4.9%; in experiment [4], 18.9%; in experiment [5] it was 27.4%; in experiment [6], 23%.

`Cc1ccc(C)c(CNC(=O)NC(C)(C)C)c1`: the growth inhibition was -10.2% in experiment [1]; -4.25% in experiment [2]; -6.65% in experiment [3]; -63.8% in experiment [4]; -11.2% in experiment [5]; -0.75% in experiment [6].

On to `COc1cnn(-c2ccccc2)c(=O)c1Cl`, for which the growth inhibition in experiment [1] was -1.4%; in experiment [2], -7.35%; in experiment [3] it was -1.85%; in experiment [4], -3.7%; in experiment [5], 0.8%; in experiment [6], -13.9%.

For the compound `CCOC(=O)N1C=NC23C(c4ccccc4)C(c4ccccc4)C12C(=O)N(C)C(=O)N3C` (stereo not given), the growth inhibition is -1.55% in experiment [1]; -9.2% in experiment [2]; 0.7% in experiment [3]; -26.8% in experiment [4]; -8.35% in experiment [5]; -30.9% in experiment [6].

On to `CNC(=S)N/N=C/c1nc2ccccc2c(=O)n1-c1ccc(Cl)cc1`, for which the growth inhibition in experiment [1] was 19.6%; in experiment [2], 0.75%; in experiment [3], 36.6%; in experiment [4] it was 2.55%; in experiment [5] it was -2.5%; in experiment [6], 10.2%.

As for `O=C(O)C(CBr)c1ccccc1` (stereo not given), the growth inhibition in experiment [1] is 6.7%; in experiment [2], 7.2%; in experiment [3], -0.55%; in experiment [4], 13.2%; in experiment [5] it was 0.05%; in experiment [6], 0.5%.

For `CCSC(=S)S(=O)(=O)c1ccc(C)cc1`, the growth inhibition in experiment [1] was 90.4% (active); in experiment [2] it was 93.1% (active); in experiment [3], 89.5% (active); in experiment [4] it was 90.5% (active); in experiment [5], 84.2% (active); in experiment [6] it was 92.3% (active).

`CC1OC(OC(=O)c2ccc([N+](=O)[O-])cc2)CC(OC(=O)c2ccc([N+](=O)[O-])cc2)C1OC(=O)c1ccc([N+](=O)[O-])cc1` (stereo not given): the growth inhibition in experiment [1] is 18.4%; in experiment [2] it was 5.45%; in experiment [3], -10.2%; in experiment [4] it was 24.7%; in experiment [5], 1.6%; in experiment [6] it was -24.8%.

With `Cc1cccc(NC(=O)C(C)C)c1`, the growth inhibition is 24.3% in experiment [1]; 19.4% in experiment [2]; 11.8% in experiment [3]; -2.35% in experiment [4]; -43.9% in experiment [5]; -33% in experiment [6].

For the compound `COc1cccc(/C(CC(O)(C(F)(F)F)C(F)(F)F)=N\N(C)C)c1`, the growth inhibition in experiment [1] is -30.6%; in experiment [2], -9.9%; in experiment [3], -8.7%; in experiment [4] it was -38.2%; in experiment [5] it was 1.5%; in experiment [6], -25.2%.

Turning to `O=[N+]([O-])c1cc(S(=O)(=O)O)cc(S(=O)(=O)O)c1O`, the growth inhibition in experiment [1] is 12.6%; in experiment [2] it was 2.6%; in experiment [3], 13.2%; in experiment [4], 19.6%; in experiment [5], 16.5%; in experiment [6], 18.1%.
